Among the test systems are HCT-15 colon; HT29 colon; SNB-75 CNS; SNB-19 CNS; U251 CNS; PC-3 prostate; SK-MEL-5 melanoma; UACC-62 melanoma; LOX IMVI melanoma; SK-MEL-28 melanoma; SK-MEL-2 melanoma; EKVX NSCLC; SN12C renal; UO-31 renal; TK-10 renal; ACHN renal; CAKI-1 renal; A498 renal; CCRF-CEM leukemia; MOLT-4 leukemia.
What all share (assay): NCI-60 one-dose screen, 48 h (100 = growth as untreated, 0 = no growth, -100 = all killed)
Settings in all cases: 10 µM unless noted

About 83,000 compounds went through this panel and 20% of them were active in at least one assay; those are over-represented in the sample as a whole.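 In brief: 96-well plates, 48 h treatment, single concentration, percent growth endpoint.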 Values without a mark were called inactive. The source made the active and inactive calls. The calls were made as follows: active = growth percent below 10; inactive = the rest.

In the case of `CCN1C(=O)N(c2ccccc2)C2NC(=S)N(/N=C/C=C/c3ccccc3)C21` (stereo not given), the growth was 12.6% in the assay with HCT-15 colon; 4.84% (active) with HT29 colon; 35.5% with SNB-75 CNS; 22.6% with SNB-19 CNS; 13.9% in the assay with U251 CNS; 14% with PC-3 prostate. For the same compound, the growth was 3.14% (active) in the assay with SK-MEL-5 melanoma; 20% in the assay with UACC-62 melanoma; 14.8% with LOX IMVI melanoma; 60.1% in the assay on SK-MEL-28 melanoma; 16.8% in the assay with SK-MEL-2 melanoma; 23.2% in the assay with EKVX NSCLC. The growth with SN12C renal was 19.8%; in the assay with UO-31 renal, 35.5%; in the assay with TK-10 renal it was 50.1%; in the assay with ACHN renal, 21.7%; in the assay on CAKI-1 renal, 29.6%; with A498 renal, 6.81% (active). Moreover, the growth was 3.8% (active) with CCRF-CEM leukemia and 8.35% (active) with MOLT-4 leukemia.

As to `Nn1c(-c2ccc(Cl)cc2)nc2c(-c3ccc(Cl)cc3)nc3ccc(Cl)cc3c2c1=O`, the growth in the assay on HCT-15 colon was 58.2%; in the assay on HT29 colon, 7.88% (active); with SNB-75 CNS it was -51.4% (active); with SNB-19 CNS, 28.2%; with U251 CNS, -63.5% (active); with PC-3 prostate it was 36.6%. The growth is 52.5% in the assay on SK-MEL-5 melanoma; 30.3% in the assay on UACC-62 melanoma; 20.2% with LOX IMVI melanoma; -67.2% (active) in the assay on SK-MEL-28 melanoma; 73.3% in the assay on SK-MEL-2 melanoma; 6.86% (active) with EKVX NSCLC. The growth in the assay with SN12C renal is -3.15% (active); in the assay on UO-31 renal, -24.9% (active); with TK-10 renal, 0.823% (active); with ACHN renal, 4.66% (active); in the assay with CAKI-1 renal it was 14.7%; in the assay on A498 renal, 21.3%. Moreover, the growth with CCRF-CEM leukemia is -15.8% (active); in the assay on MOLT-4 leukemia, 32.3%.

In the case of `COc1cc(/C=C/C(=O)c2ccc(NC(=O)CSc3nnc(-c4cc(-c5ccccc5)nc5ccccc45)n3-c3ccccc3)cc2)cc(OC)c1OC`, the growth was 65.9% in the assay on HCT-15 colon; 54.7% with HT29 colon; 104% with SNB-75 CNS; 95.1% with SNB-19 CNS; 94% in the assay with U251 CNS; 81.6% in the assay with PC-3 prostate. The growth in the assay on SK-MEL-5 melanoma was 87%; in the assay on UACC-62 melanoma, 71.9%; in the assay with LOX IMVI melanoma, 89.4%; in the assay on SK-MEL-28 melanoma, 101%; with SK-MEL-2 melanoma, 100%; with EKVX NSCLC, 84.9%. Besides, the growth in the assay with SN12C renal was 83.8%; in the assay with UO-31 renal, 87.7%; in the assay with TK-10 renal, 109%; with ACHN renal, 78.6%; with CAKI-1 renal it was 72.4%; in the assay on A498 renal, 87.8%. Also, the results for the growth in the assay on CCRF-CEM leukemia and in the assay with MOLT-4 leukemia were 84.2% and 52.7%, respectively.

On to `O=C(/C=C/c1cccs1)Nc1ncc(Cc2ccc(Cl)c(Cl)c2)s1`, for which the growth in the assay on HCT-15 colon is 28.9%; in the assay with HT29 colon, 24.2%; in the assay on SNB-75 CNS, 64%; with SNB-19 CNS, 71.1%; with U251 CNS, 59%; in the assay with PC-3 prostate, 77.6%. Moreover, the growth in the assay on SK-MEL-5 melanoma is 41.6%; in the assay on UACC-62 melanoma, 17.6%; in the assay on LOX IMVI melanoma, 23.3%; with SK-MEL-28 melanoma, 63.6%; with SK-MEL-2 melanoma, 77.1%; in the assay with EKVX NSCLC, 57.8%. In addition, the growth is 79.8% in the assay with SN12C renal; 49.6% in the assay with UO-31 renal; 61.5% in the assay on TK-10 renal; 36.4% in the assay on ACHN renal; 23.8% in the assay on CAKI-1 renal; 57.1% with A498 renal. The growth with CCRF-CEM leukemia is 68%; in the assay on MOLT-4 leukemia it was 51.4%.

As to `CC1(C)C(N)=Nc2cc(OCCCN3Cc4ccc(OCCc5cn(CC(=O)N6CCC(CCN7CCCC7)CC6)nn5)cc4C3)c(OCC3CC3)cc21`, the growth was 97.2% in the assay on HCT-15 colon; 74.2% in the assay with HT29 colon; 93.8% in the assay with SNB-75 CNS; 104% in the assay with SNB-19 CNS; 97.7% in the assay with U251 CNS; 84.5% in the assay with PC-3 prostate. Further, the growth with SK-MEL-5 melanoma was 103%; with UACC-62 melanoma, 98.6%; in the assay on LOX IMVI melanoma, 100%; in the assay on SK-MEL-28 melanoma, 108%; in the assay on SK-MEL-2 melanoma, 109%; with EKVX NSCLC it was 101%. Also, the growth in the assay on SN12C renal was 96.1%; in the assay on UO-31 renal, 90.8%; with TK-10 renal, 100%; with ACHN renal it was 103%; in the assay on CAKI-1 renal, 91.2%; in the assay on A498 renal, 104%. Also, the results for the growth in the assay with CCRF-CEM leukemia and with MOLT-4 leukemia were 96.2% and 99.9%, respectively.

As to `COc1cc(-c2nc(SCCC(C)C)nc(Nc3ccc(F)cc3)c2C#N)cc(OC)c1OC`, the growth in the assay with HCT-15 colon was 88.8%; with HT29 colon it was 55%; with SNB-75 CNS, 30.8%; with SNB-19 CNS, 45.5%; with U251 CNS, 29.7%; with PC-3 prostate, 75.9%. In addition, the growth in the assay with SK-MEL-5 melanoma is 97.6%; in the assay on UACC-62 melanoma, 80.5%; with LOX IMVI melanoma, 79.2%; in the assay with SK-MEL-28 melanoma, 104%; in the assay with SK-MEL-2 melanoma it was 101%; with EKVX NSCLC, 85%. Further, the growth in the assay on SN12C renal is 64.6%; in the assay with UO-31 renal, 64.6%; with TK-10 renal, 41.4%; in the assay with ACHN renal it was 34.1%; in the assay with CAKI-1 renal, 49.6%; in the assay on A498 renal it was 62.5%. Moreover, the figures for the growth in the assay on CCRF-CEM leukemia and with MOLT-4 leukemia were 91.4% and 83.4%, respectively.

Regarding `COc1ccc(/C=C2\COc3ccc(O)c(O)c3C2=O)c(OC)c1OC`, the growth is 1.33% (active) with HCT-15 colon; 44.7% in the assay on HT29 colon; 37.9% with SNB-75 CNS; 28.2% in the assay on SNB-19 CNS; 14.4% with U251 CNS; 36.8% with PC-3 prostate. Further, the growth was 35.5% with SK-MEL-5 melanoma; -56.9% (active) in the assay on UACC-62 melanoma; 0.166% (active) with LOX IMVI melanoma; 58% in the assay on SK-MEL-28 melanoma; 70.3% with SK-MEL-2 melanoma; 65.7% with EKVX NSCLC. Besides, the growth is 0.808% (active) in the assay with SN12C renal; -5.7% (active) in the assay on UO-31 renal; 45.1% in the assay on TK-10 renal; 12.5% with ACHN renal; 39% in the assay with CAKI-1 renal; 109% in the assay with A498 renal. Also, the growth with CCRF-CEM leukemia was 3.07% (active); in the assay with MOLT-4 leukemia, 1.41% (active).
